What all share (experiment): growth (OD600 after 10 h); higher = more growth (less inhibition)
For assay [1], the system named is E. coli TESEC Alr+ wild-type control. The following applies: compound 0.1 mM; raw OD600 reference: median of DMSO wells 0.241, cell-free background 0.041. Here is the method: (§1)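 TESEC Mtb Alr E. coli, or the Alr+ wild-type control, in 384-well plates with Prestwick library compounds at 0.1 mM and 1% DMSO, across arabinose induction levels of 1E3 to 1E7 nM. Growth is read as OD600 after 10 h at 37 °C in triplicate biological replicates.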

For assay [2], the system named is E. coli TESEC Mtb Alr. The following applies: compound 0.1 mM. On the procedure: as §1
The subject of a further assay is E. coli TESEC Mtb Asd. The following applies: compound 0.1 mM. Here is the method:
(§2)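 TESEC E. coli strains in which the native enzyme is deleted and replaced by arabinose-inducible Mtb Asd, DapB, CysH or TrpD, each grown in its selective medium. Strains were screened against the Prestwick library at 0.1 mM and 1% DMSO in 384-well format at low and high arabinose induction. Growth is read as OD600 after 10 h in triplicate.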

Another assay relates to E. coli TESEC Mtb DapB. The following applies: compound 0.1 mM. On the procedure: as §2
Assay [3] has as its system E. coli TESEC Mtb Alr. The following applies: compound 0.1 mM. On the procedure: (§3)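 TESEC Mtb Alr E. coli (ΔaraC ΔtolC ΔentC Δalr ΔdadX, arabinose-inducible Mtb Alr) or the Alr+ wild-type control strain, grown in defined M9-fructose medium without D-alanine in 96-well plates with Prestwick library compounds at 0.1 mM and 1% DMSO. Low Alr induction is 0.1 µM arabinose and high induction is 10 mM arabinose.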
This is another data set of the same source.

The test system of assay [4] is E. coli TESEC Alr+ wild-type control. The following applies: compound 0.1 mM; raw OD600 reference: median of DMSO wells 0.49, cell-free background 0.052. On the procedure: as §3
[5] abbreviates: arabinose 1000 nM, raw OD600 reference: median of DMSO wells 0.294, cell-free background 0.041.
[6] abbreviates: arabinose 10000 nM, raw OD600 reference: median of DMSO wells 0.264, cell-free background 0.041.
Where [7] appears, read: arabinose 100000 nM, raw OD600 reference: median of DMSO wells 0.201, cell-free background 0.041.
The mark [8] stands for this setting: arabinose 1000000 nM, raw OD600 reference: median of DMSO wells 0.193, cell-free background 0.041.
Where [9] appears, read: arabinose 10000000 nM, raw OD600 reference: median of DMSO wells 0.146, cell-free background 0.041.
Where [10] appears, read: arabinose induction (level): High, raw OD600 reference: median of DMSO wells 0.331, cell-free background 0.041.
Where [11] appears, read: arabinose induction (level): Low, raw OD600 reference: median of DMSO wells 0.417, cell-free background 0.041.
[12] abbreviates: arabinose induction (level): High, raw OD600 reference: median of DMSO wells […], cell-free background 0.041.
Where [13] appears, read: arabinose induction (level): Low, raw OD600 reference: median of DMSO wells 0.227, cell-free background 0.041.
The mark [14] stands for this setting: arabinose 100 nM, raw OD600 reference: median of DMSO wells 0.413, cell-free background 0.052.
The mark [15] stands for this setting: arabinose 10000000 nM, raw OD600 reference: median of DMSO wells […], cell-free background 0.052.

Where a name gives a salt, the structure may show the parent alone. ± gives the standard deviation of the averaged measurements.

Take `S=C(NC1CCCCC1)N1CCC(c2cnc[nH]2)CC1` [Thioperamide maleate]: the growth in assay [1] came to 0.218 ± 0.0074; in the assay with E. coli TESEC Mtb Alr [2] (setting [5]) it was 0.286 ± 0.015; with E. coli TESEC Mtb Alr [2] (setting [6]) it was 0.257 ± 0.013; in the assay on E. coli TESEC Mtb Alr [2] (setting [7]) it was 0.17 ± 0.016; in the assay on E. coli TESEC Mtb Alr [2] (setting [8]), 0.15 ± 0.0049; with E. coli TESEC Mtb Alr [2] (setting [9]) it was 0.131 ± 0.0035. Besides, the growth with E. coli TESEC Mtb Asd (setting [10]) worked out at 0.273 ± 0.013; in the assay on E. coli TESEC Mtb Asd (setting [11]), 0.495 ± 0.039; in the assay with E. coli TESEC Mtb DapB (setting [12]), 0.201 ± 0.015; in the assay on E. coli TESEC Mtb DapB (setting [13]), 0.21 ± 0.008; with E. coli TESEC Mtb Alr [3] (setting [14]) it was 0.402 ± 0.016; in the assay with E. coli TESEC Mtb Alr [3] (setting [15]) it was 0.299 ± 0.029.

Regarding `CC(C)c1cccc(C(C)C)c1O` [Propofol], the growth in assay [1] was found to be 0.245 ± 0.0043; in the assay on E. coli TESEC Mtb Alr [2] (setting [5]), 0.309 ± 0.017; with E. coli TESEC Mtb Alr [2] (setting [6]) it was 0.255 ± 0.0092; with E. coli TESEC Mtb Alr [2] (setting [7]), 0.202 ± 0.0052; with E. coli TESEC Mtb Alr [2] (setting [8]) it was 0.175 ± 0.0063; with E. coli TESEC Mtb Alr [2] (setting [9]), 0.144 ± 0.0055. Further, the growth came out at 0.441 ± 0.024 with E. coli TESEC Mtb Asd (setting [10]); 0.439 ± 0.03 with E. coli TESEC Mtb Asd (setting [11]); 0.212 ± 0.011 in the assay with E. coli TESEC Mtb DapB (setting [12]); 0.236 ± 0.028 in the assay on E. coli TESEC Mtb DapB (setting [13]); 0.389 ± 0.01 in the assay on E. coli TESEC Mtb Alr [3] (setting [14]); 0.328 ± 0.0056 in the assay with E. coli TESEC Mtb Alr [3] (setting [15]).

Regarding `CC[C@@]1([C@@H]2O[C@@H]([C@H]3O[C@@](O)(CO)[C@H](C)C[C@@H]3C)C[C@@H]2C)CC[C@H]([C@]2(C)CC[C@]3(C[C@H](O)[C@@H](C)[C@@H]([C@@H](C)[C@@H](OC)[C@H](C)C(=O)O)O3)O2)O1` [Monensin sodium salt], the growth in assay [1] is 0.218 ± 0.0078; in the assay with E. coli TESEC Mtb Alr [2] (setting [5]), 0.279 ± 0.017; in the assay with E. coli TESEC Mtb Alr [2] (setting [6]) it was 0.264 ± 0.0038; in the assay with E. coli TESEC Mtb Alr [2] (setting [7]) it was 0.207 ± 0.028; with E. coli TESEC Mtb Alr [2] (setting [8]), 0.159 ± 0.0076; in the assay on E. coli TESEC Mtb Alr [2] (setting [9]), 0.138 ± 0.0041. The growth was determined as 0.295 ± 0.028 in the assay on E. coli TESEC Mtb Asd (setting [10]), 0.408 ± 0.016 in the assay on E. coli TESEC Mtb Asd (setting [11]), 0.384 ± 0.007 in the assay on E. coli TESEC Mtb Alr [3] (setting [14]) and 0.149 ± 0.013 in the assay on E. coli TESEC Mtb Alr [3] (setting [15]).

Consider `CN(C)C(=O)Oc1cc(OC(=O)N(C)C)cc(C(O)CNC(C)(C)C)c1` (stereo unspecified) [Bambuterol hydrochloride], for which the growth was found to be 0.22 ± 0.0079 in assay [1]; 0.266 ± 0.04 with E. coli TESEC Mtb Alr [2] (setting [5]); 0.273 ± 0.0062 with E. coli TESEC Mtb Alr [2] (setting [6]); 0.232 ± 0.02 in the assay on E. coli TESEC Mtb Alr [2] (setting [7]); 0.193 ± 0.006 with E. coli TESEC Mtb Alr [2] (setting [8]); 0.141 ± 0.0068 in the assay with E. coli TESEC Mtb Alr [2] (setting [9]). The growth with E. coli TESEC Mtb Asd (setting [10]) was 0.328 ± 0.026; in the assay on E. coli TESEC Mtb Asd (setting [11]) it was 0.39 ± 0.047; in assay [4], 0.618 ± 0.051; with E. coli TESEC Mtb Alr [3] (setting [14]), 0.405 ± 0.011; with E. coli TESEC Mtb Alr [3] (setting [15]), 0.342 ± 0.015.

As to `CN1C(=O)CCS(=O)(=O)C1c1ccc(Cl)cc1` (stereo unspecified) [Chlormezanone], the growth in assay [1] worked out at 0.244 ± 0.0034; with E. coli TESEC Mtb Alr [2] (setting [5]), 0.298 ± 0.018; in the assay with E. coli TESEC Mtb Alr [2] (setting [6]), 0.256 ± 0.0031; in the assay on E. coli TESEC Mtb Alr [2] (setting [7]), 0.256 ± 0.012; in the assay on E. coli TESEC Mtb Alr [2] (setting [8]), 0.188 ± 0.013; in the assay with E. coli TESEC Mtb Alr [2] (setting [9]) it was 0.146 ± 0.005. The growth with E. coli TESEC Mtb Asd (setting [10]) came out at 0.328 ± 0.08; with E. coli TESEC Mtb Asd (setting [11]), 0.407 ± 0.066; in the assay on E. coli TESEC Mtb Alr [3] (setting [14]) it was 0.408 ± 0.011; in the assay with E. coli TESEC Mtb Alr [3] (setting [15]), 0.367 ± 0.0068.

`CC(=O)OCC1=C(C(=O)O)N2C(=O)[C@@H](N)[C@H]2SC1` [Cephalosporanic acid, 7-amino]: the growth in assay [1] was determined as 0.254 ± 0.0055; with E. coli TESEC Mtb Alr [2] (setting [5]), 0.295 ± 0.011; in the assay with E. coli TESEC Mtb Alr [2] (setting [6]), 0.269 ± 0.008; in the assay on E. coli TESEC Mtb Alr [2] (setting [7]), 0.22 ± 0.023; in the assay on E. coli TESEC Mtb Alr [2] (setting [8]), 0.205 ± 0.011; in the assay with E. coli TESEC Mtb Alr [2] (setting [9]), 0.151 ± 0.0034. Also, the growth was found to be 0.273 ± 0.018 with E. coli TESEC Mtb Asd (setting [10]); 0.402 ± 0.086 with E. coli TESEC Mtb Asd (setting [11]); 0.649 ± 0.029 in assay [4]; 0.408 ± 0.013 in the assay with E. coli TESEC Mtb Alr [3] (setting [14]); 0.356 ± 0.011 with E. coli TESEC Mtb Alr [3] (setting [15]).

Source of the values: the supplement of paper PMC9262897, “Low-cost anti-mycobacterial drug discovery using engineered E. coli” (Nature Communications, 2022).
